A short description of assay [1]: small molecules captured by biotinylated probe aFSTL3 – biochemical, small-molecule microarray, fluorescence 635/667, stem cell growth factor project, primary screen (AID 1064).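 Further: measures binding of the biotinylated anti-FSTL3 antibody to printed compounds.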 Conditions: higher = more signal.
The nature of assay [2]: binders from COS7 lysate, DM2A8 probe, primary screen, torsin A project, cell lysate, small-molecule microarray, fluorescence 635/667 (AID 1065). Conditions: higher = more signal, COS7 lysate expressing mutant human TOR1A.
A short description of assay [3]: small molecules captured by biotinylated probe aFGF2 – biochemical, small-molecule microarray, fluorescence 635/667, stem cell growth factor project, primary screen (AID 1067).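 Further: measures binding of biotinylated aFGF2 protein to printed compounds on slides; z-score merges feature fluorescence and signal-to-noise across triplicate slides.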 To be noted: higher = more signal.
Assay [4] can be described thus: small molecules captured by biotinylated probe aFGF10 – biochemical, small-molecule microarray, fluorescence 635/667, stem cell growth factor project, primary screen (AID 1071).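 Further: score merges 667 nm spot intensity and signal to noise from triplicate slides.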 Conditions: higher = more signal.
Assay [5] has as its target Neurogenic locus notch homolog protein 2 (Homo sapiens) (UniProt Q04721). Description: small molecules binding Notch2 protein – biochemical, small-molecule microarray, 635 nm fluorescence, stem cell growth factors, primary screen (AID 1073). Conditions: higher = more signal.
In assay [6] the target is Pro-neuregulin-1, membrane-bound isoform (Homo sapiens) (UniProt Q02297). The experiment in a line: small molecules binding neuregulin-1 protein – biochemical, small-molecule microarray, fluorescence 635/667, psychiatric disease protein project, primary screen (AID 1075).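 Further: score combines 667 nm spot fluorescence with signal to noise.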 Conditions: NRG1 binding, 635 nm fluorescence, higher = more signal.
Chain of Pro-neuregulin-1, membrane-bound isoform (Homo sapiens) (Q02297 whole entry, looked up, the tested form may be a part, canonical isoform): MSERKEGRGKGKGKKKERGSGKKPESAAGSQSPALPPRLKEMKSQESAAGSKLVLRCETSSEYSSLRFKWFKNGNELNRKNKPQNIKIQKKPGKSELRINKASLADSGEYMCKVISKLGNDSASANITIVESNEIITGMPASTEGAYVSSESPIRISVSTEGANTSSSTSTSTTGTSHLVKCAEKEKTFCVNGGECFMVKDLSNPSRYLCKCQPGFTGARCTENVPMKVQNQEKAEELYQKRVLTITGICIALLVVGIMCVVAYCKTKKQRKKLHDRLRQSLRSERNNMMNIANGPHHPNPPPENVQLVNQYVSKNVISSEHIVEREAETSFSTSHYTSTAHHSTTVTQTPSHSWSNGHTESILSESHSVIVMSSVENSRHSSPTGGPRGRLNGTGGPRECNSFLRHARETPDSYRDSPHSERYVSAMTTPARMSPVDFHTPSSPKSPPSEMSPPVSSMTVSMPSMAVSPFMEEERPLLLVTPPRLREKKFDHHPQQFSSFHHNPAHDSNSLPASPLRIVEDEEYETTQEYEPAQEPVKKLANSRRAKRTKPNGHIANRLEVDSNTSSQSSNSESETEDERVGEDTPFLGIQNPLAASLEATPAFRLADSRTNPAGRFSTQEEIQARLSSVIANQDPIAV
Assay [7] concerns Neuregulin-1 EGF-like domain. The experiment in a line: small molecules binding NRG1 EGF domain – biochemical, small-molecule microarray, 635 nm fluorescence, primary screen (AID 1081).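 Further: binding of the protein to compounds printed on small-molecule microarray slides.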 To be noted: higher = more signal.
Assay [8] is described as follows: FRG1 expression reporter modulators in myotubes – cell-based, C2C12 myotubes, firefly/Renilla luciferase, luminescence, FRG1 inhibition for FSHD, primary screen (AID 1084). To be noted: FRG1 promoter luciferase, higher = more signal, called active from +8 up or from −8 down.
A short description of assay [9]: small molecules captured by biotinylated probe aFST – biochemical, small-molecule microarray, fluorescence 635/667, stem cell growth factor project, primary screen (AID 1086).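 Further: score merges 667 nm fluorescence with signal-to-noise of each printed compound spot.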 To be noted: higher = more signal.
Assay [10] in a line: binders of probe aHhip on microarray, primary screen, stem cell growth factor project, biochemical, small-molecule microarray, fluorescence 635/667 (AID 1087).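 Further: score merges spot fluorescence at 667nm with spot signal to noise ratio.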 Conditions: higher = more signal.
Assay [11] relates to PRMT1 (protein arginine N-methyltransferase 1). The experiment in a line: small molecules binding arginine methyltransferase PRMT1 – biochemical, small-molecule microarray, 635 nm fluorescence, primary screen (AID 1088).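 Further: binding of Prmt1 protein to compounds spotted on small-molecule microarray slides.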 To be noted: higher = more signal.
Assay [12] can be described thus: growth effects on S. cerevisiae YJM789 – YJM789 clinical isolate, OD600, 24 h, basal, primary screen (AID 1089).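 Further: growth of clinical yeast isolate S. cerevisiae YJM 789 seeded 1000 cells per well; test concentration not given here.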 Conditions: higher = more signal, called active from +8 up or from −8 down.
The nature of assay [13]: S. pombe growth modifiers, basal conditions – strain 972, OD600, 24 h, no modulator, primary screen (AID 1090).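 Further: basal condition with compound alone and no growth modifier present; test concentration not given here.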 To be noted: S. pombe 972 growth, higher = more signal, called active from +8 up or from −8 down.
The nature of assay [14]: budding yeast growth modifiers under rapamycin – strain BY4716, OD600, 96 h, primary screen (AID 1091). Further: test concentration not given here. To be noted: S. cerevisiae BY4716 + rapamycin, higher = more signal, called active from +8 up or from −8 down.
The target in assay [15] is Torsin-1A-interacting protein 2 (Homo sapiens) (UniProt Q8NFQ8). The experiment in a line: small molecules binding lysate-expressed LULL1 – cell lysate, human LULL1 lysate, 635/667 nm fluorescence, primary screen (AID 1092).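 Further: probe is lysate of COS7 cells overexpressing human LULL1; score merges per-feature 667 nm fluorescence with signal-to-noise.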 To be noted: small-molecule microarray, hLULL1 lysate binding, 635 nm fluorescence; higher = more signal.
Chain of Torsin-1A-interacting protein 2 (Homo sapiens) (Q8NFQ8 whole entry, looked up): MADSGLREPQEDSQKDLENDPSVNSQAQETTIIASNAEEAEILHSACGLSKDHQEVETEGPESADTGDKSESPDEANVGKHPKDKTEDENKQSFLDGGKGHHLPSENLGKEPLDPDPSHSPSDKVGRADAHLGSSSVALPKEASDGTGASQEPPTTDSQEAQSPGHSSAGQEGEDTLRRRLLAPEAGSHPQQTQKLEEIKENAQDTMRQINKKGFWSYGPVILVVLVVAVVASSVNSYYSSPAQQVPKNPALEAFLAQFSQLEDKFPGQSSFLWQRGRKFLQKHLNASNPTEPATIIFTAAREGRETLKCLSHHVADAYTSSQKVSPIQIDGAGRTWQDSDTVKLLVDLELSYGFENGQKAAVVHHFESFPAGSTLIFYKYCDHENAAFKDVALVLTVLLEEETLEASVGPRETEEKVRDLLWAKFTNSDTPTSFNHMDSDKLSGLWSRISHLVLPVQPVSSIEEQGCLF
Assay [16] is described as follows: optical density change of DRC41 E. coli – strain DRC41, OD650, 24 h, E. coli filamentation project, primary screen (AID 1093).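 Further: MC1000 strain lacking acrAB efflux and sulA so SOS filamentation is blocked; test concentration not given here.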 Conditions: E. coli DRC41 growth, higher = more signal, called active from +8 up or from −8 down.
Assay [17] can be described thus: probe aLefty2 binding to arrayed compounds – biochemical, biotinylated probe, 635/667 nm fluorescence, primary screen (AID 1094).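 Further: score merges spot fluorescence near 667 nm with spot signal-to-noise ratio.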 To be noted: small-molecule microarray, higher = more signal.
The test system of assay [18] is Noggin (protein binding on small-molecule microarray). The experiment in a line: small molecules binding Noggin protein – biochemical, 635/667 nm fluorescence, primary screen (AID 1095).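 Further: score merges 667 nm feature fluorescence with signal to noise over triplicate slides.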 Conditions: 635 nm fluorescence, higher = more signal.
Assay [19] concerns the target Neurogenic locus notch homolog protein 3 (Homo sapiens) (UniProt Q9UM47). The experiment in a line: small molecules binding NOTCH3 protein – biochemical, 635/667 nm fluorescence, primary screen (AID 1096). Conditions: small-molecule microarray, 635 nm fluorescence, higher = more signal.
Assay [20] is described as follows: probe aEGFR binding to arrayed compounds – biochemical, biotinylated probe, 635/667 nm fluorescence, primary screen (AID 1097).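 Further: probe is a biotinylated anti-EGFR antibody binding compounds printed on slides; score combines fluorescence near 667 nm and signal to noise of each spot.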 Conditions: small-molecule microarray, higher = more signal.

Molecules are shown by their SMILES. Active and inactive are the calls of the source.

Drawing on PubChem BioAssay, this text covers composite z-score and z-score for 5 compounds.

Chain of Neurogenic locus notch homolog protein 2 (Homo sapiens) (Q04721 whole entry, looked up, canonical isoform): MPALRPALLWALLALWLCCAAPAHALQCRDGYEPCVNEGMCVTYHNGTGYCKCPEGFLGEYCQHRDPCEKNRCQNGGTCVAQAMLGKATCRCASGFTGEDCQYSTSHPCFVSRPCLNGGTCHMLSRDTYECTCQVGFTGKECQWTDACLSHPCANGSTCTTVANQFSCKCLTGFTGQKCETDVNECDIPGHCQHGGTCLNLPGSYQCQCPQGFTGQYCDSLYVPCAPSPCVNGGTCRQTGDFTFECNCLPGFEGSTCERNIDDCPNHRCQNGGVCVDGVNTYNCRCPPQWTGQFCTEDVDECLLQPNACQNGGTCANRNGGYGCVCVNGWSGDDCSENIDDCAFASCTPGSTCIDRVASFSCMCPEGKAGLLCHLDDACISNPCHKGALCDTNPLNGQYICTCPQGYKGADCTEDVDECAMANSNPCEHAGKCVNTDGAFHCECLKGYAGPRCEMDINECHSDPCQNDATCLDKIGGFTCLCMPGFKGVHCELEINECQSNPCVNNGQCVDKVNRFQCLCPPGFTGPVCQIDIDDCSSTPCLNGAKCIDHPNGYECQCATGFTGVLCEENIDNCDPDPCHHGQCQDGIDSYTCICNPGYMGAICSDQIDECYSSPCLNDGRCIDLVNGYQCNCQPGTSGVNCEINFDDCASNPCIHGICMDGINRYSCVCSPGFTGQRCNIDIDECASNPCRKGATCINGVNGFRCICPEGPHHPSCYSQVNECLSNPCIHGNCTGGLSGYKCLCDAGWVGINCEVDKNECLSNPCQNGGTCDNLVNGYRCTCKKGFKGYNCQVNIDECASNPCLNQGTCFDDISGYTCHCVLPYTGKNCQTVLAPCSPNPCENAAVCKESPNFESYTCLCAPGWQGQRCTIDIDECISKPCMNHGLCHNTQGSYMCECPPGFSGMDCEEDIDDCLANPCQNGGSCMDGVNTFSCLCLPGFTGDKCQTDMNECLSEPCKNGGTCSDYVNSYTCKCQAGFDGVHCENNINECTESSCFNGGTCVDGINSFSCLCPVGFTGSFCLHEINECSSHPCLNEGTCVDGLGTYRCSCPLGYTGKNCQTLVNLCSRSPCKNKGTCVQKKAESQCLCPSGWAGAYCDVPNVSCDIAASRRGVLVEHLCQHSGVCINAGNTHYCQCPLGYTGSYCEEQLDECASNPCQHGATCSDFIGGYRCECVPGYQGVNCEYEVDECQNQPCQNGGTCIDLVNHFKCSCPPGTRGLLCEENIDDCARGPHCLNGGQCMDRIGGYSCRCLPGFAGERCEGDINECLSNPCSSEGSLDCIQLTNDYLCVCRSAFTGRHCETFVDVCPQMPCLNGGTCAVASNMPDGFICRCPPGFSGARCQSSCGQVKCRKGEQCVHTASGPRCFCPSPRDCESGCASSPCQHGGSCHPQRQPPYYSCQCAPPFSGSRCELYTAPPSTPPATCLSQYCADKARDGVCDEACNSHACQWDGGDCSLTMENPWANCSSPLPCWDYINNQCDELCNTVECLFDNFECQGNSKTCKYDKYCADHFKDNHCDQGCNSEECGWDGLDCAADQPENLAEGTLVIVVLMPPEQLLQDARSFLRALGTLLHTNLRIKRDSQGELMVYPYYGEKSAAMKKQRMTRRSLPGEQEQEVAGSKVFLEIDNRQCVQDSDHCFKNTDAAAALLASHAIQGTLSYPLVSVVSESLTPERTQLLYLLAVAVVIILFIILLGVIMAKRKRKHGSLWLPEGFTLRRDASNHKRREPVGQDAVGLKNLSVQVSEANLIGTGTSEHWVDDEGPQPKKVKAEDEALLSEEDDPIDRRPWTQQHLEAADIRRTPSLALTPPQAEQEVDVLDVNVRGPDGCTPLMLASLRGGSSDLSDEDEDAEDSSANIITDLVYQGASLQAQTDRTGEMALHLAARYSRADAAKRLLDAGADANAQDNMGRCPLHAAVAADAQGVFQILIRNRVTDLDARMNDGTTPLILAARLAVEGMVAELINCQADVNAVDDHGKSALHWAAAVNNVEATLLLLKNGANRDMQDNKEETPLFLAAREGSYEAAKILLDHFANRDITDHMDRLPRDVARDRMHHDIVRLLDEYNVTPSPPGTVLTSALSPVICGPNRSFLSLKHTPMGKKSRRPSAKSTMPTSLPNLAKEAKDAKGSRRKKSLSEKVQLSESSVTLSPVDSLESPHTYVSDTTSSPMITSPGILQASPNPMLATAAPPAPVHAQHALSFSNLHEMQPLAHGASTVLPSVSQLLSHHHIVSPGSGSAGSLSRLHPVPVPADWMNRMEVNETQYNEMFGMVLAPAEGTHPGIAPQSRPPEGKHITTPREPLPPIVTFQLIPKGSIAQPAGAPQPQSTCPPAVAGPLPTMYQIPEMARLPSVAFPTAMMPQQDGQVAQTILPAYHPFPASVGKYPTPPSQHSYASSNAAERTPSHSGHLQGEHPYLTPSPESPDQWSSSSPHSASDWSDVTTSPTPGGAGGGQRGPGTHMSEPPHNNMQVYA

For `CN(C)CCCNC(=O)[C@@H]1c2ccccc2C(=O)N(Cc2cc(F)cc(C(F)(F)F)c2)[C@H]1c1ccc(CO)cc1`, the composite z-score in assay [1] is 1.11; in assay [2] it was 1.01; in assay [3], -0.0692; in assay [4] it was -0.436; in assay [5] it was 0.102; in [6], 1.33. The composite z-score was 1.36 in assay [7]; -0.186 in assay [9]; 0.316 in assay [10]; 1.56 in assay [11]; 2.93 in assay [15]; -0.166 in assay [17]. Moreover, the values for the composite z-score in assay [18], in assay [19] and in assay [20] were -0.0315, -1.2 and -0.174, respectively. Further, the z-score is -1.19 (inactive) in [8]; -0.414 (inactive) in assay [12]; -0.627 (inactive) in assay [13]; -0.917 (inactive) in assay [14]; -0.66 (inactive) in assay [16].
Consider `CCOC(=O)[C@H](Cc1ccccc1)NC(=O)CCC1CC(OC(=O)NCc2ccc3c(c2)OCO3)CC2(CCCC(COC(=O)NCC3CCCCC3)O2)O1` (stereo not given in full), for which the composite z-score in assay [1] was -0.632; in assay [2], 0.247; in [3], -0.0775; in [4] it was 0.256; in [5] it was 1.19; in assay [6] it was 0.306. Further, the composite z-score is 1.04 in assay [7]; 1.27 in assay [9]; -0.0994 in [10]; 1.55 in assay [11]; 2.62 in assay [15]; -0.157 in assay [17]. In addition, the values for the composite z-score in assay [18], in assay [19] and in [20] were 0.742, 1.11 and 0.0632, respectively. Further, the z-score is 1.2 (inactive) in assay [8]; -0.827 (inactive) in assay [12]; 0.455 (inactive) in assay [13]; -0.38 (inactive) in assay [14]; -0.201 (inactive) in assay [16].
With `COC(=O)[C@H]1COC(c2ccc(OCCCO)cc2)=N1`, the composite z-score is 0.971 in [1]; -0.354 in assay [2]; -0.0425 in assay [3]; -0.576 in assay [4]; 0.115 in assay [5]; -0.0556 in assay [6]. Moreover, the composite z-score in assay [7] is 0.207; in assay [9] it was 0.179; in [10], -0.0618; in assay [11] it was -0.152; in assay [15], 3.59; in assay [17] it was 0.267. In addition, the composite z-score in assay [18] is -0.37; in assay [19] it was -0.607; in assay [20], -0.0947. Also, the z-score in assay [8] was 0.97 (inactive); in [12], -0.488 (inactive); in assay [13] it was -0.888 (inactive); in assay [14] it was -0.606 (inactive); in assay [16], 0.332 (inactive).
On to `C[C@@H](c1ccccc1)N1C(=O)[C@H]2[C@H]3[C@H](O)C=CC(=O)[C@@H]3CC[C@H]2C1=O`, for which the composite z-score in [1] was -0.663; in assay [2], 0.0994; in [3] it was -0.218; in assay [4], 0.277; in assay [5] it was 0.348; in assay [6], 0.185. In addition, the composite z-score is 0.609 in [7]; 0.123 in assay [9]; -0.0738 in [10]; 0.595 in [11]; -0.309 in assay [15]; -0.252 in assay [17]. Moreover, the composite z-score was 0.421 in assay [18], 0.698 in assay [19] and -0.0649 in assay [20]. Moreover, the z-score is -0.608 (inactive) in assay [8]; -0.432 (inactive) in assay [12]; -0.271 (inactive) in assay [13]; -0.402 (inactive) in assay [14]; 0.372 (inactive) in [16].
For the compound `CC(C)[C@H](NC(=O)OC(C)(C)C)[C@@H](O)CC(=O)OC(C)(C)C`, the composite z-score in assay [1] was -0.273; in assay [2], -0.584; in [3], -0.116; in assay [4] it was -0.267; in [5], -0.756; in [6], -0.739. For the same compound, the composite z-score in assay [7] was -1.18; in assay [9], -0.357; in assay [10], 0.0881; in assay [11] it was -1.84; in assay [15] it was -1.63; in assay [17], -0.22. In addition, the figures for the composite z-score in [18], in [19] and in assay [20] were -0.531, -0.904 and -0.29, respectively. Besides, the z-score in [8] was 0.0293 (inactive); in assay [12], -0.0351 (inactive); in [13] it was -0.379 (inactive); in assay [14], 0.596 (inactive); in assay [16] it was -0.809 (inactive).
